The values that follow come from PubChem BioAssay (Tox21).

Assay [1] is described as follows: qHTS assay to test for compound auto fluorescence at 535 nm (green) in HEK293 cells (AID 720680).
Assay [2] can be described thus: qHTS assay to test for compound auto fluorescence at 460 nm (blue) in HEK293 cell free culture (AID 720681). In short, it runs like this: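 Test compounds were pinned into cell-free culture medium (DMEM with 10% FBS) and fluorescence was read directly at Ex/Em 405/460 nm. Signals were expressed as fluorescence equivalents of triamterene, with DMSO vehicle as control.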
A general note: In qHTS, concentration-response curves come from the screen itself.

Assay [3] is described as follows: qHTS assay to test for compound auto fluorescence at 535 nm (green) in HEK293 cell free culture (AID 720682). In a few lines:
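No cells present: wells hold DMEM supplemented with 10% FBS, into which compound or vehicle is pinned. Green emission is then recorded (485 nm excitation, 535 nm emission) and scaled to fluorescein.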

The nature of assay [4]: qHTS assay to test for compound auto fluorescence at 590 nm (red) in HEK293 cell free culture (AID 720683). In a few lines: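 Tox21 10K library compounds were pinned into cell-free DMEM with 10% FBS and fluorescence was read at excitation 540 nm. Activity is expressed as Rose Bengal sodium equivalency.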
Assay [5] can be described thus: qHTS assay to test for compound auto fluorescence at 590 nm (red) in HepG2 cell free culture (AID 720684). In short, it runs like this: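 Readout: intrinsic compound fluorescence at 590 nm emission after 540 nm excitation, scaled to Rose Bengal sodium. Matrix was cell-free MEM with 10% FBS; DMSO vehicle wells served as control.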
The nature of assay [6]: qHTS assay to test for compound auto fluorescence at 460 nm (blue) in HepG2 cell free culture (AID 720685). In a few lines: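 Cell-free plates of MEM plus 10% FBS received 23 nL compound or DMSO vehicle; blue-channel (405/460 nm) intensity scored against triamterene as reference fluorophore.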
The nature of assay [7]: qHTS assay to test for compound auto fluorescence at 535 nm (green) in HepG2 cell free culture (AID 720686).
Assay [8] can be described thus: qHTS assay to test for compound auto fluorescence at 460 nm (blue) in HepG2 cells (AID 720687). In a few lines:
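Cells (2,000/well in MEM with 10% FBS) attached overnight at 37 C, then were exposed to compound or DMSO for 1 hr at 37 C, 5% CO2. Fluorescence read at Ex/Em 405/460 nm, expressed as triamterene-equivalent signal.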

Assay [9] can be described thus: qHTS assay to identify small molecule antagonists of the glucocorticoid receptor (GR) signaling pathway - cell viability counter screen (AID 720693). Further: nearly all actives have a fitted effect of over 55% in size.
Assay [10] is described as follows: qHTS assay for identifying genotoxic compounds that show differential cytotoxicity against isogenic chicken DT40 cell lines with known DNA damage response pathways - wild type cell line (AID 743012). Further: nearly all actives have a fitted effect of over 60% in size. In short, it runs like this:
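CellTiter-Glo luminescence readout of viability in wild type DT40 cells after 40 h compound exposure at 37 C/5% CO2; 300 cells/well; reagent incubated 30 min at room temperature before reading.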

Assay [11] can be described thus: qHTS assay for identifying genotoxic compounds that show differential cytotoxicity against isogenic chicken DT40 cell lines with known DNA damage response pathways - Rad54/Ku70 mutant cell line (AID 743015). Further: nearly all actives have a fitted effect of over 60% in size.
Assay [12] in a line: qHTS assay to identify small molecule antagonists of the androgen receptor (AR) signaling pathway - cell viability counter screen (AID 743033; further: nearly all actives have a fitted effect of over 45% in size).
The target in assay [13] is Androgen receptor (Homo sapiens) (UniProt P10275). Nature of the assay: qHTS assay to identify small molecule antagonists of the androgen receptor (AR) signaling pathway (AID 743035; active means well fitted inhibition curve with a large enough effect in the signal ratio in the repeat runs, not every such curve was filed as active; the % refers to the signal ratio). In a few lines:
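AR-bla HEK293 reporter cells; 4 h settle at 37C/5% CO2; compound + R1881 agonist, 16 h at 37C; LiveBLAzer B/G FRET substrate 2 h RT; fluorescence intensity read. qHTS format.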

For assay [14] the target is unchanged. Nature of the assay: qHTS assay to identify small molecule agonists of the androgen receptor (AR) signaling pathway (AID 743036; active means well fitted activation curve with a large enough effect in the signal ratio in the repeat runs, with a control signal flat, not every such curve was filed as active; the % refers to the signal ratio; further: potency means the concentration at half of the fitted maximal effect). In a few lines:
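Quantitative HTS of the Tox21 10K library in HEK293 cells bearing a stably integrated UAS-controlled beta-lactamase reporter. Compound exposure lasted 16 h at 37C. Reporter activity was detected by FRET substrate fluorescence after 2 h at room temperature.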

Assay [15] has the same target. Kind of assay: qHTS assay to identify small molecule agonists of the androgen receptor (AR) signaling pathway using the MDA cell line (AID 743040; further: nearly all actives have a fitted effect of over 20% in size; further: potency means the concentration at half of the fitted maximal effect). In short, it runs like this: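 Agonist activity is measured as luciferase luminescence in human MDA-kb2 cells whose MMTV reporter responds to both AR and GR. Compounds in DMSO incubate 16 h at 37C, 0% CO2, and ONE-Glo is read after 30 min.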

Assay [16] in a line: qHTS assay to identify small molecule antagonists of the androgen receptor (AR) signaling pathway using the MDA cell line - cell viability counter screen (AID 743041; further: nearly all actives have a fitted effect of over 45% in size). In a few lines:
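qHTS viability read-out; MDA-kb2 AR-luc; R1881-stimulated; 16 h exposure at 37C, 0% CO2; CellTiter-Fluor, 30 min; fluorescence intensity.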

Assay [17] deals with Androgen receptor (Homo sapiens) (UniProt P10275). Kind of assay: qHTS assay to identify small molecule antagonists of the androgen receptor (AR) signaling pathway using the MDA cell line (AID 743042; further: nearly all actives have a fitted effect of over 55% in size). In short, it runs like this:
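MDA-kb2 cells (human breast carcinoma, stably carrying an MMTV-luciferase reporter responsive to AR and GR) were plated at 3,000 cells/well and preincubated 5 hr at 37C, then given compound plus R1881 agonist for 16 h. ONE-Glo luminescence was read.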

Assay [18] can be described thus: qHTS assay for identifying genotoxic compounds that show differential cytotoxicity against isogenic chicken DT40 cell lines with known DNA damage response pathways - Rev3 mutant cell line (AID 743014). Further: nearly all actives have a fitted effect of over 55% in size.
Assay [19] addresses Glucocorticoid receptor (Homo sapiens) (UniProt P04150). Nature of the assay: qHTS assay to identify small molecule agonists of the glucocorticoid receptor (GR) signaling pathway (AID 720691; active means well fitted activation curve with a large enough effect in the signal ratio in the repeat runs, not every such curve was filed as active; the % refers to the signal ratio). In a few lines: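 HeLa GR-bla reporter line; cells pre-incubated 4 h, compound in DMSO 18 h at 37 C; LiveBLAzer B/G FRET substrate 2 h RT; fluorescence intensity read-out.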

Molecules are shown by their SMILES. “And” between values parts separate entries of the source, which are not always exact repeats. Equal entries are not always repeated. Results filed as inconclusive are left out. The source made the active and inactive calls. Unless noted, the call rests on the fitted dose curve; in most records, active means well fitted curve in the direction sought with a large enough effect in the repeat runs; inconclusive means weak or mixed curves; inactive means no such curve, though single readings can be large; an effect the other way counts as inactive or inconclusive.

Chain of Androgen receptor (Homo sapiens) (P10275 whole entry, looked up): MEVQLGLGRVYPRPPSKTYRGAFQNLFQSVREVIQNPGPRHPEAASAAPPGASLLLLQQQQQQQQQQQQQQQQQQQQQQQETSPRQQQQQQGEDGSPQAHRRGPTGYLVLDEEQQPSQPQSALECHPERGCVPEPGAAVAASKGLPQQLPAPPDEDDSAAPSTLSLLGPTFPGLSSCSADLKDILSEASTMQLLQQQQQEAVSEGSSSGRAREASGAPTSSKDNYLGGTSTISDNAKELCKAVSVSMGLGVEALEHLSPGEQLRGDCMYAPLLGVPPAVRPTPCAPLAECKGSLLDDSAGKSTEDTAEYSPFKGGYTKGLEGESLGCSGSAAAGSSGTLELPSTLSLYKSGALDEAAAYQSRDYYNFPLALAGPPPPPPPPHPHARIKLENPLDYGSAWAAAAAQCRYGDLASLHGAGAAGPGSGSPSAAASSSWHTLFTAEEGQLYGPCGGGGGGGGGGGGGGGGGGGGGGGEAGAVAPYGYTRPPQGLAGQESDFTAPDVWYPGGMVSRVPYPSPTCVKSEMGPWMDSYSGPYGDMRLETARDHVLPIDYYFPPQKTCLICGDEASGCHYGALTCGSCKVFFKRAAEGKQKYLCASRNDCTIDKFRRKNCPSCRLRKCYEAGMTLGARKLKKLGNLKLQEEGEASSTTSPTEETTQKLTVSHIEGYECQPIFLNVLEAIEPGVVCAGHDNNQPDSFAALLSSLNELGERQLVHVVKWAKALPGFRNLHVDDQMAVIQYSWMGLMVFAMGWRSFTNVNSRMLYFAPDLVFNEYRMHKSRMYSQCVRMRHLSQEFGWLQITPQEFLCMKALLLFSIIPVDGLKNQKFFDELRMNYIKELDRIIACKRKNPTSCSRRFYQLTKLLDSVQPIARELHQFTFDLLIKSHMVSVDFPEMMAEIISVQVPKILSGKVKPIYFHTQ
Chain of Glucocorticoid receptor (Homo sapiens) (P04150 whole entry, looked up): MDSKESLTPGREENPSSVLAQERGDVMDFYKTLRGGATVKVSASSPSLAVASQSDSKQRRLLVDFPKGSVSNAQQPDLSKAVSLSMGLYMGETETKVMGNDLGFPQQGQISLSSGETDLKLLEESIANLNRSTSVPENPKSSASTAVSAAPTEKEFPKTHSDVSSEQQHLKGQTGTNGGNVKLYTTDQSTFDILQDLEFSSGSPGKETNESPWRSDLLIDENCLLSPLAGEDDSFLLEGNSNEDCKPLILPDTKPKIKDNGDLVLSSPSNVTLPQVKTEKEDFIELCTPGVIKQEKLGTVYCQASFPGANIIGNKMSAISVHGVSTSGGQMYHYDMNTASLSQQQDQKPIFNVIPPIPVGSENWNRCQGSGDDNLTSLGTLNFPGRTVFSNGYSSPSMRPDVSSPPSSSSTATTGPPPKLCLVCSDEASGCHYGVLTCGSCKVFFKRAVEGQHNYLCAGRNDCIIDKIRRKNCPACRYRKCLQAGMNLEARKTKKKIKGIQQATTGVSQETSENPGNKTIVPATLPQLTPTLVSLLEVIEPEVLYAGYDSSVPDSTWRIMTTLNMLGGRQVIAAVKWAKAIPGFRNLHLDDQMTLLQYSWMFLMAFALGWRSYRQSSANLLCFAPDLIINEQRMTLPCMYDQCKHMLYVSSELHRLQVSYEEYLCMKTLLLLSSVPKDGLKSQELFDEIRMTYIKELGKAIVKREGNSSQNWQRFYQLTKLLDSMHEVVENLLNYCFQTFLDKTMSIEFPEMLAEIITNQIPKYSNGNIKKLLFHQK

In the case of `COc1ccccc1OCC(O)CO` (centres undefined), the compound was classed as inactive in [1], in assay [2], in assay [3], in assay [4], in assay [5] and in assay [6]. The compound was called inactive in assay [7], in assay [8], in assay [9], in assay [12], in [13] and in assay [17]. Moreover, the Potency result in assay [10], in assay [11], in [14], in assay [15] and in assay [16] was “inactive” throughout.
For the compound `CN1C(=O)CC[C@H]1c1cccnc1`, the compound was called inactive in assay [1], in assay [2], in assay [3], in assay [4], in [5] and in assay [6]. For the same compound, the call in [7], in [8], in [9] and in assay [12] was inactive. Further, the Potency entry in assay [10], in assay [18], in assay [11] and in [16] was “inactive” in each case.
Regarding `C[C@]12CC[C@@H]3c4ccc(O)cc4CC[C@H]3[C@@H]1C[C@@H](O)[C@@H]2O`, the compound was called inactive in assay [1], in assay [2], in assay [3], in assay [4], in [5] and in [6]. Also, the result in [7], in [8], in [19], in [9] and in assay [12] was inactive. In addition, the Potency result in assay [16] is “inactive”.
Take `Nc1ccc(Cl)c(N)c1`: the result in assay [1], in [2], in [3], in assay [4], in assay [5] and in assay [6] was inactive. Also, the compound was classed as inactive in assay [7], in assay [8], in [9] and in assay [12]. Also, the Potency result in assay [10] and in [16] was “inactive” each time.
Take `COCCCN`: the call in assay [1], in assay [2], in [3], in [4], in [5] and in assay [6] was inactive. Moreover, the outcome in [7], in assay [8], in assay [19], in assay [9] and in assay [12] was inactive. The Potency result in [10], in assay [11] and in [16] was “inactive” throughout.
`C=C(C)C(=O)OCC(C)C`: the compound was classed as inactive in [1], in assay [2], in assay [3], in assay [4], in [5] and in [6]. Also, the call in assay [7], in assay [8], in [9] and in assay [12] was inactive. Moreover, the Potency entry in [10], in assay [18], in assay [11] and in assay [16] was “inactive” each time.
`Brc1ccc(Br)c(Br)c1`: the result in assay [1], in [2], in assay [3], in [4], in assay [5] and in [6] was inactive. The compound was called inactive in assay [7], in assay [8], in assay [9] and in assay [12]. For the same compound, the Potency result in assay [10], in assay [11] and in assay [16] was “inactive” each time.
On to `CCNc1cccc(C)c1`, for which the call in assay [1], in assay [2], in [3], in [4], in [5] and in [6] was inactive. In addition, the compound was classed as inactive in [7], in assay [8], in [9] and in assay [12]. Besides, the Potency result in [10], in assay [18], in [11] and in [16] was “inactive” throughout.
As for `CCNc1ccccc1`, the compound was classed as inactive in assay [1], in [2], in assay [3], in assay [4], in assay [5] and in assay [6]. The outcome in assay [7], in assay [8], in [9], in assay [12], in [13] and in assay [17] was inactive. In addition, the Potency result in assay [10], in [11], in assay [14], in [15] and in assay [16] was “inactive” each time.
With `C[C@]12CCC(=O)C=C1CC[C@@H]1[C@@H]2[C@@H](O)C[C@@]2(C)[C@H]1CC[C@]2(O)C(=O)CO`, the call in assay [1], in [2], in assay [3], in assay [4], in [5] and in assay [6] was inactive. In addition, the call in assay [7], in assay [8], in assay [9], in [13] and in [17] was inactive. For the same compound, the Potency entry in assay [10], in assay [18], in [11] and in assay [16] was “inactive” in each case. Besides, the Potency in [14] was 21.3 nM (active) and 27.8 nM (active); in assay [15] it was 119 nM (active) and 69.3 nM (active).
